PubChem BioAssay AID1259313 (Sanford-Burnham Center for Chemical Genomics, 2017)
The campaign covered roughly 340,000 compounds. About 8,500 (2.5%) were called active. The list comes from a sample in which actives are over-represented; it also holds similar structures and randomly drawn compounds. A number with no mark means an inactive call.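 Rule for the calls: active = melting temperature shift of at least 10% of the positive control shift, at one fixed dose; inactive = the rest.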

These compounds were tested on Glutamate receptor ionotropic, NMDA 3A (GRIN3A) ligand-binding domain (assay: binders of NR3A ligand-binding domain, primary screen, biophysical, differential scanning fluorimetry, uHTS (AID 1259313)). Details: NR3A LBD differential scanning fluorimetry, at 25 µM, hits give high values, 0% = protein alone, 100% = glycine-bound protein.

Compound	Tm shift relative to glycine control
O=C(/C=C/c1cn(-c2ccccc2)nc1-c1ccc2c(c1)OCCO2)NCCCN1CCOCC1	-0.74%
O=C(CSc1nc2ccccc2c(=O)[nH]1)Nc1nc(-c2ccc(Br)cc2)cs1	36.1% (active)
CCCCCc1nnc(NC(=O)c2ccc(=O)n(C)n2)s1	-0.62%
COc1cccc(NC(=O)c2cc(S(=O)(=O)N3CCc4ccccc43)cn2C)c1	1.72%
Cc1ccc(C)c(OCCC(=O)OCC(=O)c2ccc3c(c2)NC(=O)CO3)c1	1.04%
COc1cc2ccccc2cc1C(=O)Nc1ccc(NC(=O)c2cccs2)cc1	28.6% (active)
Cc1cccc(/C=N/NC(=O)CNc2cccc3ccccc23)n1	4.98%
COc1ccc(CN2CCN(Cc3cn(C)nc3-c3ccccc3)CC2CCO)c(C)c1C (configuration not stated)	-3.71%
CCC(=O)c1ccc(OCC(=O)Nc2ccc3nc(C)sc3c2)cc1	0.32%
CCCN(CCC)C(=S)Nc1cc(C(=O)OC)ccc1C(=O)OC	-5.25%
Oc1ccc(/C=N/N(Cc2ccccc2)c2ccccc2)cc1	8.8%
CCCCN1C(N)=NC[C@@H]1CC1CCCCC1	-3.87%
Cc1ccc(S(=O)(=O)c2nnn3c2nc(N2CCN(c4ccccn4)CC2)c2ccccc23)cc1	5.05%
O=C(Nc1nnc(SCc2ccccc2Cl)s1)c1cccc([N+](=O)[O-])c1	-14.6%
O=C(Nc1ccc(Cl)cc1)Nc1ccc(C(=O)N2CCOCC2)cc1	2.25%
COc1ccc2c(c1)C(=O)CC(c1ccccc1)O2 (configuration not stated)	-1.87%
CCOc1ccc(NC(=O)c2ccc(CSc3nnnn3C)cc2)cc1	26.8% (active)
N#CC1=C(N)Oc2cc(N)ccc2C1c1ccccc1 (configuration not stated)	-2.17%
COc1ccc(CCNC(=O)NS(=O)(=O)c2ccc(C)cc2)cc1OC	-2.28%
Cc1ccc(NC(=O)COc2ccc(-n3ccnc3)cc2)cc1Cl	-10.8%
COC(=O)c1ccc(/C=N/OCC(=O)Nc2cc(F)ccc2F)cc1	1.06%

Compound	Tm shift relative to glycine control
O=C(C[n+]1ccc2c(c1)nnn2-c1ccccc1)c1ccc(Cl)cc1	-2.3%
Cc1cc([N+](=O)[O-])ccc1NS(=O)(=O)c1ccccc1	-13.4%
Cc1cc(N=Nc2ccc3ccccc3c2)ccc1O	28.8% (active)
CCN1C(=O)[C@H]2[C@@H](c3ccc(SC4CCCCC4)c(OC)c3)N[C@@](Cc3ccccc3)(C(=O)OC)[C@H]2C1=O	15.5% (active)
C#CCOCCOCCOCCNc1nc(N2CCN(C(=O)[C@H](CCC(=O)O)n3cc(CN)nn3)CC2)nc(N2CCN(C(=O)[C@H](CCC(=O)O)n3cc(CN)nn3)CC2)n1	1.02%
CSc1cccc(NC(=S)N(C(C)C)C(C)c2ccccn2)c1 (configuration not stated)	13.8% (active)
Cc1cccc(OCc2nnc(SCc3nc4cc(C(F)(F)F)ccc4c(=O)[nH]3)o2)c1	15.6% (active)
O=C(O)CC(Cc1ccccc1)C(=O)Nc1ccc([N+](=O)[O-])cc1 (configuration not stated)	-4.38%
c1c2c(cc3sc(N4CCCCC4)nc13)OCCO2	8.4%
COc1ccc(NC(=O)c2ccccc2CC[N+](=O)[O-])cc1	1.34%
CC(C)c1ccc(Nc2nnc(SCC(=O)c3nnc(-c4ccccc4)o3)s2)cc1	19.9% (active)
COc1ccc(NC(=O)c2oc3ccc(S(=O)(=O)N4CCOCC4)cc3c2C)cc1	14.9% (active)
CC(C)Oc1ccc(/C=C(\NC(=O)/C=C/c2ccco2)C(=O)NCCc2nc3ccccc3[nH]2)cc1	-0.09%
Oc1ccc2nc(Cc3ccccc3)[nH]c2c1	-5.45%
Cc1occc1C(=O)Nc1cccc(S(=O)(=O)N2CCOCC2)c1	0.26%
CCOC(=O)N1CCN(C(=O)C(=O)Nc2sc3c(c2C#N)CC(C)(C)OC3)CC1	-1.52%
CCOc1ccc(Nc2nc(Cc3nnc(SCC(=O)c4ccc(C)cc4)o3)cs2)cc1	-12.6%
COc1ccc(/C=N/Nc2nc(-c3ccc(C)cc3)c(C#N)c(=O)[nH]2)cc1	-2.83%
COc1ccc(C(=O)Nc2ccc(S(=O)(=O)NC(C)C)cc2)cc1	14% (active)
Nc1nonc1-n1nnc(C(=O)N/N=C\c2ccncc2)c1CN1CCCCC1	0.45%
CCc1nc(SCC(=O)NNC(=O)c2ccc(C)cc2)c2ccccc2n1	-0.6%

Compound	Tm shift relative to glycine control
CN(C)S(=O)(=O)c1ccc(NC(=O)COC(=O)c2n[nH]c3ccccc23)cc1	-2.54%
O=C(NCc1ccco1)C(c1ccncc1)N(C(=O)Cn1nnc2ccccc21)c1ccccc1 (configuration not stated)	-1.69%
O=C(NCCCn1ccnc1)/C(=C\c1ccccc1F)NC(=O)c1ccccc1	-0.09%
O=C(NC(=S)Nc1cccc2c(O)cccc12)c1cccc(Br)c1	23.1% (active)
CNc1nc(Nc2ccc(C)c(Cl)c2)nc(N)c1[N+](=O)[O-]	25.8% (active)
COc1cc(/C=C(\C#N)c2nc3ccccc3[nH]2)ccc1O	28.5% (active)
CC(C)=CCN1CCN(Cc2ccc(Oc3ncccn3)cc2)CC1CCO (configuration not stated)	0.09%
CCOn1c(=O)c(=O)n(O)c2ccccc21	6.16%
CCOC(=O)c1ccc(NC(=O)CNC(=O)c2ccco2)cc1	-0.36%
COc1ccccc1C(=O)NC(CCSC)C(=O)N1CCN(C/C=C/c2ccccc2)CC1 (configuration not stated)	2.33%
Cc1ccc(S(=O)(=O)N(C)c2nc3ccccc3n3c(C(C)C)nnc23)cc1	1.79%
CC1C(=O)Nc2ccc(S(=O)(=O)N3CCN(c4ccccc4F)CC3)cc2NC1=O (configuration not stated)	0.26%
COc1ccccc1-c1nnc2n1N=C(c1ccc(OC(F)F)c(OCC3CC3)c1)CS2	20.6% (active)
CNC(=O)c1sc(Nc2ccc(OCc3ccccc3)cc2)nc1C	33.7% (active)
O=C(COc1ncnc2c(Cl)cc(Cl)cc12)N1CCN(S(=O)(=O)c2ccccc2)CC1	-7.02%
COc1ccccc1-c1nnc(NC(=O)c2ccc3ncsc3c2)o1	-3.33%
CC1=C(C)CC(C(=O)NC(C)CCc2ccccc2)C(C(=O)O)C1 (configuration not stated)	-2.66%
COC(=O)c1c(NC(=O)CN(c2ccc(C)c(C)c2)S(C)(=O)=O)sc2c1CCCC2	-7.55%
Cc1cc(C)cc(NC(=O)Cn2cnc3c(nnn3Cc3ccc(F)cc3)c2=O)c1	3.35%
O=C(COC(=O)c1ccc(F)cc1)NCC1COc2ccccc2O1 (configuration not stated)	0.36%
